# Screens as filed in PubChem BioAssay.
# Shown are actives, neighbours in structure and some others; about 22% of the full set was active somewhere.
# Pf growth 96h: P. falciparum growth inhibition at 96 hour, primary screen for plastid delayed-death inhibitors. Potency, µM (doses to about 28.7 µM), for the others: at the highest dose activity change, negative = inhibition, actives largely listed as inhibitors. 6.9% of 320,000 active. AID 504834. P. falciparum luciferase reporter growth, 96 h; also: potency is read from the fitted curve at half-maximal effect; % is scaled to controls: 0 for no effect and ±100 for the full control effect
#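 Infected RBCs, 2% Hct / 0.05% parasitemia final; luciferase-reporter P. falciparum; cpd 96 h, 37 C, 5% CO2; luciferase detection reagent; luminescence.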
# CHX counter: affects cycloheximide protein synthesis inhibition readout, counter-screen; cell reporter, cycloheximide protein synthesis inhibition counterscreen; max response, %; 12% of 300,000 active; in the data active = max response mostly above about 13%, no sharp cut-off; inactive = mostly below about 14%; also: read at 38.3 µM for the half of the compounds with a filed dose; 0% is about no effect
# Pf growth 48h: inhibits P. falciparum growth in the first generation, 48 h; 5.9% of 310,000 active; P. falciparum luciferase growth in erythrocytes, 48 h; Potency, µM (series often up to 28.7 µM), for inactives: at the top dose activity change, negative = inhibition, hits mostly inhibitors; AID 504832; also: potency is read from the fitted curve at half-maximal effect; % is scaled to controls: 0 for no effect and ±100 for the full control effect
#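 Here the parasites carry a stable luciferase gene and grow inside erythrocytes in Albumax-based RPMI medium with compound for one erythrocytic cycle. Activity is scored as loss of luminescent signal.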
# Shiga toxin inh: inhibitors of Shiga toxin in Vero cells; Vero cells, Shiga toxin protein synthesis inhibition reporter; inhibition, % at 38.7 µM; 9.2% of 290,000 active; in the data active = inhibition mostly above about 28%, no sharp cut-off; inactive = mostly below about 43%; also: 0% is about no effect
# LmPK inhibitor: LmPK (Leishmania mexicana) enzyme inhibition | purified LmPK, Kinase-Glo ATP luminescence, 1 h | Potency, µM (doses to about 57.5 µM), inactives show at the highest dose activity change, negative = inhibition, usual class: inhibitors | 0.37% of 290,000 active | AID 1721; also: potency is read from the fitted curve at half-maximal effect; % is scaled to controls: 0 for no effect and ±100 for the full control effect
# Target sequence (Q27686 whole entry, looked up): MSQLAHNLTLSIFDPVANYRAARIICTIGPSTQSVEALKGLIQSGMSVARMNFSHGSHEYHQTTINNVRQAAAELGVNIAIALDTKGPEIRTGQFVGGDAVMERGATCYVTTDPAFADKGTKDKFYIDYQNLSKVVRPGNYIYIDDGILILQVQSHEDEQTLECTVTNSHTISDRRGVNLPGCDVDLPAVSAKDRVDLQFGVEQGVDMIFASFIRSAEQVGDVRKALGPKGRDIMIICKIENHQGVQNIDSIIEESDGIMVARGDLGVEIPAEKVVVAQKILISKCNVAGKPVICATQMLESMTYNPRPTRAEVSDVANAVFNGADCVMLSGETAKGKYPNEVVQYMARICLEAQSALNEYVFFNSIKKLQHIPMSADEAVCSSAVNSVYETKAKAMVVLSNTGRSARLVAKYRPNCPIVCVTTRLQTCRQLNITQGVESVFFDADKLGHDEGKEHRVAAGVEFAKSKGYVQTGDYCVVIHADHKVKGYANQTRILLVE
#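 0.1 nM LmPK, 0.5 mM PEP, 0.1 mM ADP; 50 mM imidazole pH 7.2, 7 mM MgCl2, 50 mM KCl; 1 h RT. Kinase-Glo luminescence readout, normalized to no-enzyme (full inhibition) and uninhibited wells.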
# * = called active by the depositor; i = inactive; u = inconclusive; x = no result shown; + = active, no number; [ ] = another dose, or the depositor's remark. Unless noted, calls follow the shape of the dose curve; as a rule, active = well fitted inhibition curve with a large enough effect; inconclusive = small, poorly fitted or top-dose-only effect, or another doubt; inactive = no such curve, though single readings can be large or run the other way.
SMILES,Pf growth 96h,CHX counter,Pf growth 48h,Shiga toxin inh,LmPK inhibitor
CC(C)C[C@@H](COc1ccccc1)N1CCN(Cc2ccccc2)CCC1=O,u,-1,u,4,4%
CCCCCCSc1ccc([C@@H]2[C@H]3C(=O)N(C)C(=O)[C@H]3[C@]3(C(=O)OC)CCCCN23)cc1OC,7.4µM*,x,u,x,x
Cc1ccc(C)[n+](CC(=O)c2ccc(-c3ccccc3)cc2)c1,-6%,-2,9.3µM*,-6,1%
COc1cccc(CNC(=O)C2CCC(CNS(=O)(=O)c3cccc4nsnc34)CC2)c1 (configuration not stated),u,15,x,-9,0%
S=C(NC1CCCC1)N1CCN(c2ccccn2)CC1,2.1µM*,1,4%,-3,-10%
COc1ccccc1NC(=S)N1CCN(c2cccc(C)c2C)CC1,u,-3,u,1,0%
COC1=CCC2([N+](=O)[O-])CN(CCO)CC1([N+](=O)[O-])C2 (configuration not stated),u,11,23%,20,-2%
Cc1ccc2cc(CCNC(=O)c3ccc(S(=O)(=O)N4CCOCC4)cc3)c(=O)[nH]c2c1C,12µM*,-2,u,-5,8%
COC(=O)C1=C(C)N(Cc2ccco2)C(=O)N[C@@H]1c1ccccc1,-21%,-5,7%,-13,3%
COC(=O)c1nccnc1C(=O)Nc1ccccc1N1CCOCC1,42%,9,71%,-13,1%
Cc1ccc(C(=O)Nc2ccccc2C(=O)NC(C(=O)O)C(C)C)cc1 (configuration not stated),u,21,12µM*,48*,-7%
COc1ccc(C2=CC(c3ccc(F)cc3)n3nnnc3N2)cc1 (configuration not stated),u,13,x,30,9%
S=c1[nH]nc(-c2ccccc2Cl)n1/N=C/C=C/c1ccco1,-20%,-3,3%,2,-4%
CN(CC(=O)Nc1ccc(N2CCOCC2)cc1)CC(=O)Nc1ccccc1C#N,0%,8,10%,-2,3%
CCOC(=O)c1ccccc1NC(=O)COC(=O)Cc1ccccc1F,18%,x,19%,x,x
Cc1ccc(CSc2nnc(SCC(=O)N/N=C/c3ccccc3OCC(=O)O)s2)cc1,105%,21*,158%,44*,5%
C/C(=N/N=C(/C)c1cccs1)c1cccs1,2%,31*,159%,73*,1%
O=C(/C=C/c1ccc2c(c1)OCO2)NCc1ccco1,70%,25*,34%,33,-5%
Cn1c(SCC(N)=O)nnc1-c1ccc(C(C)(C)C)cc1,1%,17*,56%,14,-5%
O=C(CN1C(=O)CCC1=O)Nc1nc(-c2nc3ccccc3s2)cs1,200%,25*,129%,+,-1%
CN(Cc1cccc(F)c1)C(=O)c1ccc2c(=O)n3c(nc2c1)CCC3,6%,-1,-6%,2,-4%
O=C(O)c1ccc(N2C(=O)CC(N3CCN(c4cccc(Cl)c4)CC3)C2=O)cc1 (configuration not stated),u,9.7*,-13%,x,9%
CC#CCCc1nc2ccccc2c(=O)n1N,-28%,-2,8%,12,1%
Cc1ccc(/C=N/NC(=O)c2cc(C)oc2C)cc1,163%,53*,85%,60*,13µM*
O=C(CSc1nnc(-c2c[nH]c3ccccc23)o1)N(Cc1ccccc1)c1ccc(F)cc1,u,7,7.4µM*,23,4%
SMILES,Pf growth 96h,CHX counter,Pf growth 48h,Shiga toxin inh,LmPK inhibitor
COc1ccc(/C=C2\N=C3CCCCCN3C2=O)cc1OC,0%,17,12%,21,-4%
CC(C)OC(=O)C1C(=O)CC(C)(O)C(C(=O)OC(C)C)C1c1cccc([N+](=O)[O-])c1 (configuration not stated),u,7,u,38,-8%
O=C(NCCC(=O)N1CCCCCCC1)c1ccc(Br)cc1,10µM*,x,13µM*,x,x
O=S1(=O)CCOCCCN1Cc1ccccc1,72%,1,36%,-6,-8%
Cn1c(Cc2ccc(Cl)cc2)nnc1SCC(=O)NC1CC1,33%,-2,9%,-2,1%
O=c1c2ccccc2nc(CSc2nnnn2-c2ccccc2)n1-c1ccccc1Cl,12µM*,-5,u,-2,5%
Cc1ccc2nc(SCC(=O)Nc3cc(C)on3)nc(=O)n2c1,6%,x,u,x,x
